We go through 34 compounds from PubChem BioAssay (Tox21).

The nature of test [1]: qHTS assay to identify small molecule antagonists of the peroxisome proliferator-activated receptor gamma (PPARg) signaling pathway - cell viability counter screen (AID 743194). Also: nearly all actives have a fitted effect of over 55% in size. Also: potency is read from the fitted curve at half-maximal effect. The essentials:
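PPARg-UAS-bla HEK293H cells were plated, rested 5 h at 37 C, then treated with compounds plus rosiglitazone (50 nM final) for 17 h at 37 C; viability was then read by CellTiter-Glo luminescence after 30 min at room temperature.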
(Quantitative high-throughput screening tests each substance at several concentrations.)

The nature of test [2]: qHTS assay for small molecule agonists of the antioxidant response element (ARE) signaling pathway - cell viability counter screen (AID 743203; calls by dose curve; also: nearly all actives have a fitted effect of over 55% in size; also: potency is read from the fitted curve at half-maximal effect). The essentials:
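Parallel cytotoxicity read-out for the ARE-bla screen: HepG2 reporter cells, 16 hrs with compounds, then CellTiter-Glo luminescence.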

Test [3] addresses Aryl hydrocarbon receptor (Homo sapiens) (UniProt P35869). The test can be described thus: qHTS assay to identify small molecule that activate the aryl hydrocarbon receptor (AhR) signaling pathway (AID 743085). Also: nearly all actives have a fitted effect of over 15% in size. Also: potency is read from the fitted curve at half-maximal effect.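 As to activation: HG2L7.5c1 human HepG2 liver cells with stably integrated DRE-driven firefly reporter; series mostly up to about 70 µM.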 The essentials: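 Stably transfected human liver carcinoma cells (HG2L7.5c1; 20 DRE-firefly luciferase) were incubated 5 h, dosed, and kept 24 h at 37C. Agonism was scored from increased luciferase luminescence.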

Test [4] is described as follows: qHTS assay for small molecule activators of the heat shock response signaling pathway - cell viability counter screen (AID 743209). Also: nearly all actives have a fitted effect of over 50% in size. Also: potency is read from the fitted curve at half-maximal effect. In a few lines: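 To flag cytotoxic compounds, HSE-bla HeLa cells plated at 1500 cells/well were dosed for 5 h at 37 C, followed by the reporter FRET read and then CellTiter-Glo, with luminescence recorded 30 min after reagent addition.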

A short description of test [5]: qHTS assay for small molecule agonists of the antioxidant response element (ARE) signaling pathway (AID 743202; active = well fitted activation curve with a large enough effect in the signal ratio in the repeat runs, not every such curve was filed as active; the % refers to the signal ratio; also: potency is read from the fitted curve at half-maximal effect). The essentials:
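Following a 16 h, 37 C exposure of reporter HepG2 cells (ARE-driven beta-lactamase, 2,000 cells/well) to compounds, FRET substrate was applied for 2 h at room temperature and fluorescence intensity recorded.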

The nature of test [6]: qHTS assay for small molecule activators of the heat shock response signaling pathway (AID 743210; active = well fitted activation curve with a large enough effect in the signal ratio in the repeat runs, with a control signal flat, not every such curve was filed as active; the % refers to the signal ratio; also: series mostly up to about 63 µM). The essentials: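 Heat shock element–beta-lactamase HeLa reporter cells; qHTS with compounds for 5 h at 37 C; detection by FRET substrate fluorescence after 2.5 h at RT.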
The target in test [7] is Peroxisome proliferator-activated receptor gamma (Homo sapiens) (UniProt P37231). The test can be described thus: qHTS assay to identify small molecule antagonists of the peroxisome proliferator-activated receptor gamma (PPARg) signaling pathway (AID 743191; calls by dose curve; also: nearly all actives have a fitted effect of over 30% in size; also: potency is read from the fitted curve at half-maximal effect). In a few lines:
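GeneBLAzer PPARg UAS-bla HEK293H cells carrying a UAS-driven beta-lactamase reporter were plated at 3000 cells/well, preincubated 5 h at 37C, then given compound for 17 h at 37C; LiveBLAzer B/G FRET substrate was read after 1 h at room temperature.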

Test [8] is described as follows: qHTS assay to identify small molecule that activate the aryl hydrocarbon receptor (AhR) signaling pathway - cell viability counter screen (AID 743086). Also: nearly all actives have a fitted effect of over 45% in size. Also: potency is read from the fitted curve at half-maximal effect. In a few lines:
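HepG2-AhR-luc (HG2L7.5c1) cells, 4000/well, were preincubated 5 h at 37C, exposed to compound in qHTS format for 24 hr at 37C, then given CellTiter-Fluor for 30 min; viability was read as fluorescence in the reporter wells.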

Test [9] addresses Peroxisome proliferator-activated receptor gamma (Homo sapiens) (UniProt P37231). The test can be described thus: qHTS assay to identify small molecule agonists of the peroxisome proliferator-activated receptor gamma (PPARg) signaling pathway (AID 743094; active = well fitted activation curve with a large enough effect in the signal ratio in the repeat runs, not every such curve was filed as active; the % refers to the signal ratio). In a few lines:
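Fluorescence-based beta-lactamase readout in HEK293H PPARg UAS-bla cells after 17 h compound exposure (37C) and 1 h B/G FRET substrate incubation at room temperature.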

Inconclusive results are not listed. Active and inactive are the calls of the source. Unless noted, calls follow the shape of the dose curve; as a rule, active = well fitted curve in the direction sought with a large enough effect in the repeat runs; inconclusive = weak or mixed curves; inactive = no such curve, though single readings can be large; an effect the other way counts as inactive or inconclusive.

Chain of Peroxisome proliferator-activated receptor gamma (Homo sapiens) (P37231 whole entry, looked up): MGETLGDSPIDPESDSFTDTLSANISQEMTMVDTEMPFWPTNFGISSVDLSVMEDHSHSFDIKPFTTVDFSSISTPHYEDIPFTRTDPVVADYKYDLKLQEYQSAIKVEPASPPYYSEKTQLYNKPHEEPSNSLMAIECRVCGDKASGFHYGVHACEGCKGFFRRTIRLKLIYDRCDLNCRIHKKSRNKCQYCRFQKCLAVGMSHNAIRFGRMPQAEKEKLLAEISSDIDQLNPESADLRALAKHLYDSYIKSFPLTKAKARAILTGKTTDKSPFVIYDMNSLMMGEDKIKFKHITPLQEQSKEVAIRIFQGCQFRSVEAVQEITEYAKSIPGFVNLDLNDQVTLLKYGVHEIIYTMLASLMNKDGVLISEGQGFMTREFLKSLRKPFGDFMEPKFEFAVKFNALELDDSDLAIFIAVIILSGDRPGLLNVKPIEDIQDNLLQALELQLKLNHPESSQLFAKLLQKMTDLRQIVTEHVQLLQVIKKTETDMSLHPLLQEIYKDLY
Chain of Aryl hydrocarbon receptor (Homo sapiens) (P35869 whole entry, looked up): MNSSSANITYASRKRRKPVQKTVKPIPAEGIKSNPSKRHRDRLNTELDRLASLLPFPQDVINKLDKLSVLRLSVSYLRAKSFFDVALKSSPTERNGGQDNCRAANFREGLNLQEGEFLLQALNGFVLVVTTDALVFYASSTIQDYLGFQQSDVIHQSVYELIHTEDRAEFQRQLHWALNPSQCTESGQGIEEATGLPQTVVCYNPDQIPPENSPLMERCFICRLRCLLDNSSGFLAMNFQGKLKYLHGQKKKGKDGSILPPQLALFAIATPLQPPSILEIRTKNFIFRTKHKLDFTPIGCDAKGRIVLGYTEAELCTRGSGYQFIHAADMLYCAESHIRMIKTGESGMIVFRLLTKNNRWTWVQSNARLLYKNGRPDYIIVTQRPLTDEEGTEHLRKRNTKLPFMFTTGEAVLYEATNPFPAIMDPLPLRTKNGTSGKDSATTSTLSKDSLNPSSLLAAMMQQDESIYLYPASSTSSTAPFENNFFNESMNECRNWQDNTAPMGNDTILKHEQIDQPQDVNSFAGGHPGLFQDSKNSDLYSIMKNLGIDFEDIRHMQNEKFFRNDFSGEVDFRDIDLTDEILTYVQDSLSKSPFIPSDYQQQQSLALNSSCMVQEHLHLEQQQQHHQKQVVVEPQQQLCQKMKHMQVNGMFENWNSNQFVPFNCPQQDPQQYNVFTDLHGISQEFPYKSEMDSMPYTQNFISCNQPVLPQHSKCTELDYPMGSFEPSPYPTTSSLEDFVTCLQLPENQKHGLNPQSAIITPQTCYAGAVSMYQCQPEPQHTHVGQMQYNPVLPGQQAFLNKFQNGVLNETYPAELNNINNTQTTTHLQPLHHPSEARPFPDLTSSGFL

Consider `Nc1ccc2c3c(cccc13)-c1ccccc1-2`, for which, in [1], the Potency was 49.5 µM (active). The Potency entry in [2] was “inactive”.

On to `Cc1cccc2c1cc1ccc3cccc4ccc2c1c34`, for which the Potency in [3] is 0.558 µM (active). Also, the Potency entry in test [2] and in [4] was “inactive” in each case.

For the compound `CC(C)(C)C1CCC(CC2=C(O)c3ccccc3C(=O)C2=O)CC1` (stereo unspecified), in [5], the Potency is 2.11 µM (active). Moreover, the Potency entry in [2], in test [4] and in [6] was “inactive” throughout.

On to `O=c1[nH]sc2cc(Cl)ccc12`, for which the Potency entry in [1] and in [2] was “inactive” each time.

`CC[C@@]1(O)C(=O)OCc2c1cc1n(c2=O)Cc2c-1nc1ccccc1c2/C=N/OC(C)(C)C`: the figures for the Potency in [2] and in [4] were 0.335 µM (active) and 0.473 µM (active), respectively.

With `Cc1ccc(O)c2ncccc12`, the Potency in [5] was 4.22 µM (active).

For the compound `CN(C)CCCOC1(Cc2ccccc2)CCCCCC1`, the Potency result in [7], in [1], in test [2], in test [4] and in test [6] was “inactive” throughout.

For `NC(=O)C1(N2CCCCC2)CCN(CCCN2c3ccccc3CCc3ccc(Cl)cc32)CC1`, the Potency in test [1] was 29.8 µM (active); in test [2], 16.8 µM (active).

As to `Cc1cccc(N(C)C(=S)Oc2ccc3c(c2)C2CCC3C2)c1` (stereo unspecified), the Potency entry in [7], in test [1], in test [2] and in test [6] was “inactive” throughout.

On to `O=C(Nc1cccc(C(F)(F)F)c1)c1cc(Br)cc(Br)c1O`, for which the Potency entry in test [3] is “inactive”. In addition, the Potency in test [2] is 10.9 µM (active).

As to `CC(C)n1nc(-c2cc3cc(O)ccc3[nH]2)c2c(N)ncnc21`, the Potency in test [3] is 3.76 µM (active). Further, the Potency entry in test [2] was “inactive”.

For `N#CC1(c2ccc(F)cc2)CCC(=O)CC1`, the Potency result in [7], in test [5], in [2], in test [4] and in test [6] was “inactive” in each case.

On to `O=C(N/N=C/c1ccccc1O)c1ccncc1`, for which the Potency result in test [1] was “inactive”.

In the case of `CCc1cc(SCc2sc(-c3ccc(C(F)(F)F)cc3)nc2CN2CCN(c3ccc(OC)cc3)CC2)ccc1OCC(=O)O`, the Potency is 24.5 µM (active) in test [1] and 15.4 µM (active) in test [2].

Consider `COC(=O)C1=C(C)NC(C)=C(C(=O)OCCc2ccc(N3CCN(C(c4ccccc4)c4ccccc4)CC3)cc2)C1c1cccc([N+](=O)[O-])c1` (stereo unspecified), for which the Potency entry in [1], in [2] and in test [4] was “inactive” throughout.

With `COC(=O)c1cc(Cl)ccc1OC`, the Potency result in [7], in test [1], in [5], in [2], in test [4] and in test [6] was “inactive” in each case.

For the compound `CCCCCCCC(=O)[O-].CCCCCCCC(=O)[O-].[Zn+2]`, the Potency entry in test [7], in test [5], in test [2], in test [4] and in [6] was “inactive” throughout.

In the case of `Cc1[nH]nc2c1N=C(c1ccccc1Cl)c1cc([N+](=O)[O-])ccc1N2`, the Potency is 48.6 µM (active) in test [8], 38.9 µM (active) in [1], 15.4 µM (active) in test [2] and 15.5 µM (active) in test [4].

Turning to `CC1=C(C(=O)OC(C)C)C(c2cccc([N+](=O)[O-])c2)C(C(=O)OC2CN(C(c3ccccc3)c3ccccc3)C2)=C(N)N1` (stereo unspecified), the values for the Potency in test [1], in test [2] and in [4] were 23.7 µM (active), 23.7 µM (active) and 10.6 µM (active), respectively.

For the compound `O=c1cc(-c2ccc(O)cc2)oc2cc(O)cc(O)c12`, the results for the Potency in test [7] and in test [4] were 21.9 µM (active) and 12.3 µM (active), respectively. For the same compound, the Potency result in test [1], in test [2] and in [6] was “inactive” in each case.

For `CCC(CN)=C(c1ccccc1)c1ccccc1`, the Potency result in test [1], in test [5], in test [2], in test [4] and in [6] was “inactive” throughout.

Consider `CC(C)C(C)(C)C(C)(C)C(C)(C)S`, for which, in [4], the Potency entry is “inactive”.

For `CCCCC(CC)COC(=O)c1ccccc1C(=O)O` (stereo unspecified), the Potency entry in test [8], in test [1] and in test [2] was “inactive” each time.

Take `CCCCCCCCNC(C)C(O)c1ccc(SC(C)C)cc1` (stereo unspecified): the Potency entry in test [9] is “inactive”. Moreover, the Potency was 23.7 µM (active) in test [1], 16.8 µM (active) in test [2] and 18.8 µM (active) in test [4].

In the case of `Nc1cc(C(F)(F)F)ccc1S`, the Potency entry in test [7], in [1], in test [5], in test [2] and in test [4] was “inactive” throughout.

As to `CCCCCOc1ccccc1/C(=C\SC)n1ccnc1`, in [7], the Potency is 29.8 µM (active). Moreover, the Potency entry in test [1], in [2] and in [4] was “inactive” in each case.

On to `Nc1nc2ccccc2n1Cc1ccc(F)cc1`, for which the Potency entry in [2] and in [4] was “inactive” throughout.

With `O=C(Oc1ccccc1)c1ccccc1C(=O)Oc1ccccc1`, the Potency entry in test [8], in [1], in test [2] and in test [4] was “inactive” each time.

Regarding `O=[N+]([O-])c1cc([N+](=O)[O-])c2ccc(S(=O)(=O)O)cc2c1O`, in test [8], the Potency was 24.2 µM (active). Besides, the Potency result in test [2] and in test [4] was “inactive” each time.

On to `C/C(=C(/OCCOc1ccc(Cl)cc1)c1ccc(Cl)cc1Cl)n1ccnc1`, for which the Potency result in test [7] is “inactive”. Moreover, the Potency in test [2] was 42.2 µM (active).

Turning to `CN(C)[C@@H]1C(=O)C(C(N)=O)=C(O)[C@@]2(O)C(=O)C3=C(O)c4c(O)cccc4C[C@H]3C[C@@H]12`, the Potency result in [2] and in [4] was “inactive” throughout.

As for `CCCCCCCCOC(=O)c1ccc(O)cc1`, the Potency result in test [8], in test [1] and in test [5] was “inactive” each time.

`Cc1oc(-c2ccccc2)nc1CCC(=O)c1ccc(CC2SC(=O)NC2=O)cc1` (stereo unspecified): the Potency in [5] is 13.3 µM (active). Besides, the Potency result in [2] and in [4] was “inactive” each time.

Take `COc1cccc(N)c1`: the Potency result in test [2] and in test [6] was “inactive” in each case.
